An excerpt weighted towards active compounds, which were near 0.58% of everything screened.
CtBP-E1A inh: CtBP/E1A binding inhibition; AlphaScreen GST-E1A/His-CtBP binding, 1536-well; active compounds read low; activity change, % (test concentration not listed); 0.49% of 340,000 active; AID 651724; in the data active = activity change below about -65%; inconclusive = mostly about -30% to -63%; note: % is set by controls: 0 for no effect and ±100 for the full control effect
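Protein mix (5X: 125 nM each GST-E1A, His-CtBP) was incubated with pinned compound 2 h at 37 deg C in dark, in 50 mM Tris pH 8.0 buffer with 300 mM NaCl. Glutathione donor and nickel acceptor beads followed; AlphaScreen signal read after 1 h.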
GRP78 ERSR act: inducers of ER stress response in human glioma cells; U87-MG GRP78 promoter luciferase reporter, 16 h; Potency, µM, inactives show top-dose activation, hits mostly activators; 0.02% of 420,000 active; note: potency is the fitted concentration of half-maximal effect; series mostly up to about 76 µM; % of control where 0% means no effect; nearly all actives have a fitted effect of over 35% in size
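ERSR induction read as luciferase luminescence (Bright-Glo, 10 min at room temperature) in stably transfected human U87-MG glioma cells exposed to compounds for 16 h, using GRP78 as sensor.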
Eya2 inh: blocks the phosphatase activity of human Eya2. O00167. recombinant Eya2, OMFP fluorescence dephosphorylation (OMFP is methylfluorescein phosphate). Potency, µM (titrated, usually from 76.9 µM), inactives show top-dose activity, negative = inhibition, actives largely listed as inhibitors. 0.006% of 330,000 active. AID 488837; note: potency is the fitted concentration of half-maximal effect; % is set by controls: 0 for no effect and ±100 for the full control effect
Target sequence (O00167 whole entry, looked up): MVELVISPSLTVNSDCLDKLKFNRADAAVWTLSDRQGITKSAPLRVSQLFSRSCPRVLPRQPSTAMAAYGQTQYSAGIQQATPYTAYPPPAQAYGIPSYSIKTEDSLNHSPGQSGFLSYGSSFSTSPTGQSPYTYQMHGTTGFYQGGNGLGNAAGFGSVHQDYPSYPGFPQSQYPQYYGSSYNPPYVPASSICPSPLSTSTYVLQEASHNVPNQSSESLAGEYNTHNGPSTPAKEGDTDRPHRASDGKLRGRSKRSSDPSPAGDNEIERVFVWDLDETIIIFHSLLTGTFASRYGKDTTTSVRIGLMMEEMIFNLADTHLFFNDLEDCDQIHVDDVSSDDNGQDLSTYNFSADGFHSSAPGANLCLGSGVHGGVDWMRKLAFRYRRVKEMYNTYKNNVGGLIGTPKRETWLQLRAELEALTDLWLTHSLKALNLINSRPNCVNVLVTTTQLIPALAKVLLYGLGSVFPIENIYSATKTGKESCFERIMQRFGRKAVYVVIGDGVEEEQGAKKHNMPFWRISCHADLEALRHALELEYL
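Eya2 protein (added as 0.2 uM solution) was preincubated with compound for 10 min at ambient temperature in 50 mM HEPES pH 7.5, 50 mM NaCl, 5 uM MgCl2, 0.05% BSA, 1 mM DTT. OMFP (added at 50 uM) then reacted 10 min; fluorescence read at 485/525 nm.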
Six1-Eya2 blk: Six1/Eya2 interaction inhibition. Q15475+O00167. AlphaScreen GST-Six1/His-Eya2 binding, biochemical; active compounds read low. activity change, % (test concentration not listed). 0.56% of 360,000 active; in the data active = activity change below about -65%; inconclusive = mostly about -30% to -63%; note: % is set by controls: 0 for no effect and ±100 for the full control effect
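AlphaScreen with GST-Six1 and His-Eya2 (5X mix: 250 nM and 500 nM), glutathione donor and nickel acceptor beads; buffer 50 mM Tris pH 8.0, 300 mM NaCl, 1 mM TCEP; 1 h at 37 C in the dark.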
Numbers without * were called inactive; ? = inconclusive; nt = not tested or not shown; ! = repeats disagree. Unless noted, calls come from the whole dose curve; as a rule, active = well fitted curve in the direction sought with a large enough effect; inconclusive = small, poorly fitted or top-dose-only effect, or another doubt; inactive = no such curve, though single readings can be large; an effect the other way counts as inactive or inconclusive.

SMILES	CtBP-E1A inh	GRP78 ERSR act	Eya2 inh	Six1-Eya2 blk
Cc1c(C(=O)Nc2nc(-c3ccccn3)cs2)oc2ccccc12	-86*	8%	12%	-73*
Cc1sc2nc(-c3ccncc3)[nH]c(=O)c2c1-c1ccccc1	nt	nt	-9%	nt
Cc1ccc2nc(N3CCCCCC3)c(CN(CC3CCCO3)C(=O)c3cncs3)cc2c1 (centres undefined)	nt	-5%	nt	nt
S=c1sscc1-c1ccccc1	-81*	-1%	nt	-70*
Cc1ccccc1/C=C1\SC(=S)N(/N=C/c2cc([N+](=O)[O-])ccc2O)C1=O	-92*	-4%	-20%	?
COc1ccc(OC)c(NC(=O)CSc2nn3c(=O)c(C)nnc3s2)c1	-88*	-1%	12%	?
Cc1ccccc1Nc1c(-c2cccnc2)nc2ccccn12	-17	2%	7%	-3
Cc1ccc(CN2CCOc3ccc(CN4CCC(O)(c5cccnc5)CC4)cc3C2)cc1C	nt	-6%	nt	nt
CN(C)CCN(C(=O)CN1C(=O)c2ccccc2C1=O)c1nc2cc3c(cc2s1)OCO3	4	-2%	-14%	-13
Cc1ccc2nccc(/C=C/c3ccc(N(C)C)cc3)c2c1	nt	-4%	nt	nt
COc1cc2[nH]c(=O)n(CCC(=O)NCCC(C)C)c(=O)c2cc1OC	0	-1%	-2%	-3
COc1cccc(/C=C/C(=O)OCC(=O)c2c[nH]c3ccccc23)c1	-78*	-1%	9%	-16
CCCC(=O)NC(c1ccco1)c1cc(Cl)c2cccnc2c1O (centres undefined)	-90*	-6%	-33%	-83*
COc1cccc(/C=N/Nc2nc3ccccc3n3cnnc23)c1O	-93*	5%	-14%	-87*
COc1cc(/C=N/Nc2nc3ccccc3s2)cc([N+](=O)[O-])c1O	nt	7%	?	-82*
CC(C)(C)n1ncc2c(=O)n(Cc3ccc(C#N)c(F)c3)cnc21	nt	-1%	nt	nt
O=C1CCCCN1CCC(=O)N1CCOc2ccc(C(O)C3CCCCC3)cc2C1 (centres undefined)	nt	-1%	nt	nt
Cc1cnc(SCc2ccccn2)nc1C1CCCN(C(=O)c2ccc3c(c2)OCO3)C1 (centres undefined)	nt	1%	nt	nt
C(=N\Nc1nc2ccccc2s1)/c1ccccn1	-86*	-12%	2%	-73*
COC(=O)[C@@H]1CCCN1Cc1ccc2c(c1)CN(Cc1cccn1-c1ncccn1)CCO2	nt	-3%	nt	nt
CCCCCCNc1cc2n(c(=O)n1)CCc1cc(OC)c(OC)cc1-2	-81*	-3%	-6%	-71*
Cc1cnc(-n2ncc(C(=O)NCc3cccnc3)c2C)nc1-c1ccc(F)cc1	nt	-6%	nt	nt
CC(C)c1c(C(=O)NCC(C)(C)N2CCOCC2)cnn1-c1nccc(-c2cccs2)n1	nt	-3%	nt	nt
COc1ccc(CC(N)c2csc(Nc3ncccn3)n2)cc1 (centres undefined)	-80*	-4%	nt	-71*
CO[C@H]1[C@H](NC(=O)c2cccs2)c2ccccc2C12CCN(Cc1cccn1-c1ccccn1)CC2	nt	-3%	nt	nt
SMILES	CtBP-E1A inh	GRP78 ERSR act	Eya2 inh	Six1-Eya2 blk
O=[N+]([O-])c1ccc(NN=Cc2ccc(O)cc2)nc1	-19	-1%	nt	-23
OC1(c2cccnc2)CCN(Cc2ccc3c(c2)CN(Cc2ccc4nsnc4c2)CCO3)CC1	nt	-5%	nt	nt
O=c1cc[nH]c2c(Cl)cccc12	nt	1%	-3%	2
Cc1ccc(S(=O)(=O)Nc2cc(Cl)c(O)c3ncccc23)cc1	-89*	-8%	-8%	-90*
CC1=C/C(=C(/c2cc(C)c(O)c(Br)c2)c2ccccc2S(=O)(=O)O)C=C(Br)C1=O	-69*	-7%	-1%	-73*
O=C(Nc1nc(-c2ccccn2)cs1)c1ccc(S(=O)(=O)N2CCCCC2)cc1	nt	nt	5%	nt
Cc1noc(C)c1C(=O)N1CCC2(CCCN(Cc3ccccc3)C2)CC1	nt	-3%	nt	nt
Cc1cccn2c(Nc3ccccc3)c(-c3ccccn3)nc12	-23	1%	-6%	-22
S=c1[nH]nc(-c2ccco2)n1/N=C/c1ccccn1	nt	nt	-2%	nt
Cn1c2ccccc2c2cc(/C=N/NC(=O)c3cc(O)cc(O)c3)ccc21	?	-3%	-1%	?
C[N+](C)(C)CCCNC(=O)c1ccc(/C=N/O)nc1	?	-2%	8%	-69*
O=c1c2ccccc2nc(COc2ccccc2)n1/N=C/c1cc([N+](=O)[O-])ccc1O	-5	2%	5%	-89*
Cn1cc(Br)c(C(=O)Nc2sc3c(c2C(N)=O)CCC3)n1	-79*	-3%	-10%	-71*
Cc1cc(C)c(Nc2cc(S(=O)(=O)O)c(N)c3c2C(=O)c2ccccc2C3=O)c(C)c1	-88*!	-11%	-9%	-68*
Nn1c(SC/C=C/c2ccccc2)nnc1-c1ccccn1	-78*	-3%	-11%	-75*
CCC1(C2CCN(Cc3c(C)[nH]c4ccccc34)CC2)NC(=O)N(Cc2ccc3c(c2)OCO3)C1=O (centres undefined)	nt	2%	nt	nt
Cc1c(Cl)cccc1N=Cc1ccc([N+](=O)[O-])s1	?	2%	4%	-67*
CCC1C(=O)NCCN1Cc1ccc2c(c1)CN(Cc1cc(OC)ccc1OC)CCO2 (centres undefined)	nt	-4%	nt	nt
Cc1ncc(Cc2ccccc2)c(C2CCN(S(=O)(=O)C[C@]34CC[C@H](CC3=O)C4(C)C)CC2)n1	nt	-1%	nt	nt
O=C(O)COc1ccccc1C(Nc1ccccn1)c1cc(Cl)c2cccnc2c1O (centres undefined)	-85*	-2%	11%	?
Cc1c(CN(C)C)c2c(n1Cc1ccccc1)C(=O)c1ccc(Br)cc1-2	?	-4%	3%	-65*
C=CCSc1nnc(-c2cc3c(-c4ccccc4)nn(C)c3s2)n1C	-76*	-6%	-13%	-75*
COc1cc(C(=O)NCc2nnc(SCC(=O)Nc3nccs3)o2)cc(OC)c1OC	-78*	-1%	9%	-84*
O=C(NC(c1ccccc1)c1cc(Cl)c2cccnc2c1O)c1cccnc1 (centres undefined)	nt	nt	5%	nt
Cc1ccc2c(c1)c1nnc(SCC(=O)N3CCCc4ccccc43)nc1n2CC(=O)O	-88*	-4%	0%	-78*
SMILES	CtBP-E1A inh	GRP78 ERSR act	Eya2 inh	Six1-Eya2 blk
O=C(Oc1ccc(Cl)c2cccnc12)N1CCCCC1	2	3%	-5%	-1
COc1ccc(Cc2nnc(N/N=C/c3ccc(Br)cc3)[nH]c2=O)cc1OC	4	-5%	-23%	-1
O=C(NCC1CCCO1)c1nn2c(C(F)(F)F)cc(-c3cccs3)nc2c1Cl (centres undefined)	19	0%	13%	-10
CCC1CN(CCNC(=O)C(C)(C)O)Cc2cc(OC)ccc2O1 (centres undefined)	nt	-1%	nt	nt
COC(=O)c1cccc(/C=N/NC(N)=S)c1O	nt	7%	2%	-66*
Cc1ccccc1NC1=C/C(=N\S(=O)(=O)c2cccs2)c2ccccc2C1=O	-85*	-14%	?	-84*
O=C(NNC(=O)C12CC3CC(CC(C3)C1)C2)c1ccccn1	-19	?	4%	-66*
CCC1(c2ccccc2)NC(=O)N(CC(=O)Nc2ccccc2N2CCCC2)C1=O (centres undefined)	-68*	-5%	-2%	0
COCCNC(=S)N/N=C(\C)c1ccccc1OC	-11	-5%	5%	-7

Compound activity: PubChem BioAssay, National Center for Advancing Translational Sciences (NCATS)
